Active and inactive are the calls of the source.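 Rule for the calls, unless noted: active = inhibition at or above 50% at 10 µM; inactive = inhibition below 50%.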

Assay [1] can be described thus: inhibitors of TNFa-induced NFkB p65 translocation, primary screen, imaging, HUVEC, MLSMR starter and 10KST1 sets (AID 438;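 active = inhibition above 20% together with a positive visual image hit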;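 note: compound added about 3h40 before a 20 min TNFalpha stimulation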;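 for inhibition: signal is the nuclear over cytoplasmic p65 intensity ratio per well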). The following applies: HUVEC TNFa-induced p65 nuclear translocation; cell count: measured here: nuclei count (cytotoxicity indicator), at 2.08 µM; inhibition: at 2 µM, stronger effect = higher value, 0% TNFa-plus-vehicle, 100% no-TNFa wells.
The nature of assay [2]: inhibitors of mutant huntingtin aggregation, primary screen, imaging, exon1htt(103Q)mCFP cells, high-content imaging (AID 483;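 active = visual image review flags a hit and inhibition of aggregation exceeds 20%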;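 note: compound exposure lasted 3 days before fixation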;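 for nuclei count: percent of the per-plate median nuclei count of sample wells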). As to conditions: exon1htt(103Q)mCFP cell line, aggregate imaging, at 2 µM; inhibition of aggregation: stronger effect = higher value; nuclei count: measured here: cell count, toxicity.
Assay [3] can be described thus: inhibitors of E-selectin induction by TNFa, primary screen, imaging, HUVEC, immunofluorescence, MLSMR starter and 10KST1 sets (AID 487;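 active = visually confirmed hit in the image check and inhibition above 20%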;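 for inhibition: signal is fraction of cell area covered by stained E-selectin grains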;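 for nuclei count: 100% = median nuclei count of all wells on the same plate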). The following applies: HUVEC TNFalpha-induced E-selectin immunofluorescence imaging, at 2 µM; inhibition: stronger effect = higher value; nuclei count: measured here: cell number, toxicity.
The target in assay [4] is Voltage-gated potassium channel subunit beta-2 (Rattus norvegicus) (UniProt P62483). The experiment in a line: KvBeta enzyme negative modulators, primary screen, biochemical, NADPH fluorescence (AID 622;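 active = fluorescence slope higher than the sample average by over 3 SD, cut at about -0.22 in these data, passing the limit was not always enough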;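 note: slope of raw intensity against log time taken from 70 to 1610 s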). The following applies: recombinant KvBeta, 4-cyanobenzaldehyde reduction, at 10 µM, stronger effect = higher value.
For assay [5] the target is unchanged. Description: KvBeta positive modulators, primary screen, biochemical, NADPH fluorescence (AID 623;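 active = NADPH fluorescence slope more negative than the mean of all samples by about 3 SD, 99.7% confidence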;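 note: fluorescence intensity change per second fitted from 20 to 320 s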). As to conditions: Recombinant KvBeta, NADPH fluorescence decrease slope, 10 min; at 10 µM; stronger effect = lower value.
The target of assay [6] is Alpha-2C adrenergic receptor (Homo sapiens) (UniProt P18825). Description: modulators of alpha2C/GIRK thallium flux, primary screen, cell-based, HEK293 alpha2C/GIRK1/2 (AID 624;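 active = fluorescence slope after compound addition differing from the mean of all screened samples at 99.7% confidence, in either direction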;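 note: slope of fluorescence ratio to pre-addition baseline per second over 15 to 24 s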). The following applies: thallium flux BTC fluorescence, at 10 µM, actives lie on both sides.
Assay [7] in a line: inhibitors of Sendai virus-induced IRF3 signaling, primary screen, TLR/RLR signaling modifier project, cell-based, Sendai virus stimulus, luciferase, 10K MLSCN set (AID 602276).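 Note: firefly luciferase from ISG56 promoter only with Renilla not read in this screen; 0% = Sendai virus plus DMSO and 100% = medium plus DMSO without virus.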 The following applies: HEK293 RL24 IRF3 luciferase reporter, at 10 µM, stronger effect = higher value.
Assay [8] is described as follows: inhibitors of poly I:C-induced TLR3 signaling, primary screen, cell-based, poly I:C stimulus, luciferase, 10K MLSCN set (AID 602277;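 active = inhibition of the reporter signal at or above 50%; inactive = inhibition below 50%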). The following applies: HEK293-TLR3 RL24 IRF3 luciferase reporter, at 10 µM, stronger effect = higher value.

Alpha-2C adrenergic receptor (Homo sapiens), sequence (P18825 whole entry, looked up): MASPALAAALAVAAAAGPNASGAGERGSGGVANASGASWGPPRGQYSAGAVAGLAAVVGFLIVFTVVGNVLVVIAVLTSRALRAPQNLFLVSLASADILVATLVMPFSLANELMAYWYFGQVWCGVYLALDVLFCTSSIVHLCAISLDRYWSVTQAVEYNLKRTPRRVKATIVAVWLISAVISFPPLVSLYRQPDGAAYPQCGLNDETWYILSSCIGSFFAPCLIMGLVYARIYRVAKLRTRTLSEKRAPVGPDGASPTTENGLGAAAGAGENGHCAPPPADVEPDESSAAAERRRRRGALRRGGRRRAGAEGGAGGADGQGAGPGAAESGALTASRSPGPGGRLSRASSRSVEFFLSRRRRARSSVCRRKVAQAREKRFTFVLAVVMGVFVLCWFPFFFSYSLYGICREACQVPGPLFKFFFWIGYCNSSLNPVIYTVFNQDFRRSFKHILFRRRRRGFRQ
Voltage-gated potassium channel subunit beta-2 (Rattus norvegicus), sequence (P62483 whole entry, looked up): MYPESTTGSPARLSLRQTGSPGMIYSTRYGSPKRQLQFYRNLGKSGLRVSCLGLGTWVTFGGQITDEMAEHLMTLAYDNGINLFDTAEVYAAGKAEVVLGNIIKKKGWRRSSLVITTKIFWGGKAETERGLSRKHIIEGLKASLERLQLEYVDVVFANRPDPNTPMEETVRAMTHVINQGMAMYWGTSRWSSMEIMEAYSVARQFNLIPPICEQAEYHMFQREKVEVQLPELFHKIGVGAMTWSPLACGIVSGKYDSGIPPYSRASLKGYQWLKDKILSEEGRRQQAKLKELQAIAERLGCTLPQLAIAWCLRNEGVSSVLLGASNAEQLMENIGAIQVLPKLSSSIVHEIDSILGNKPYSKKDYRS

As to `COc1ccccc1S(=O)(=O)Cc1ccc(C(=O)N2CCN(c3ccc(C)cc3)C(C)C2)o1` (stereo not drawn), the cell count in assay [1] amounted to 566. In addition, the inhibition in assay [1] was 6.1% (inactive); in assay [3] it was -2.9% (inactive); in assay [7] it was 16.6% (inactive); in assay [8] it was 22.5% (inactive). Further, in assay [2], the inhibition of aggregation is -8.4% (inactive). For the same compound, the nuclei count was determined as 117% in assay [2] and 91.7% in assay [3]. Besides, the fluorescence slope in assay [4] was -0.527 (inactive). Moreover, in assay [5], the NADPH fluorescence slope is -2.9e-05 (inactive). In addition, in assay [6], the slope is 0.00593 (inactive).
`CC1=C(C(=O)NC2CCCC(C)C2C)C2(CCCCC2)OC1=O` (stereo not drawn): in assay [1], the cell count worked out at 515. Further, the inhibition in assay [1] is 3.3% (inactive); in assay [3], -37.4% (inactive); in assay [7], -0.153% (inactive); in assay [8], 17.7% (inactive). In addition, the inhibition of aggregation in assay [2] is 18.1% (inactive). Besides, the results for the nuclei count in assay [2] and in assay [3] were 64.9% and 114%, respectively. Also, the fluorescence slope in assay [4] is -0.598 (inactive). Also, the NADPH fluorescence slope in assay [5] is -6.8e-07 (inactive). Besides, in assay [6], the slope was 0.00687 (inactive).
Take `Cc1nnc(SCC(=O)Nc2ccc(Br)cn2)[nH]c1=O`: the cell count in assay [1] turned out to be 359. Besides, the inhibition is -8.5% (inactive) in assay [1], -43.2% (inactive) in assay [3], 15.8% (inactive) in assay [7] and 5.27% (inactive) in assay [8]. In assay [2], the inhibition of aggregation was 18.1% (inactive). The nuclei count was found to be 117% in assay [2] and 114% in assay [3]. Besides, the fluorescence slope in assay [4] is -0.426 (inactive). For the same compound, in assay [5], the NADPH fluorescence slope was -1.1e-05 (inactive). Further, the slope in assay [6] was 0.00432 (inactive).
For the compound `Cc1ccc(S(=O)(=O)Cn2nnnc2C(C(C)C)N2CCN(C(=O)c3ccco3)CC2)cc1` (stereo not drawn), in assay [1], the cell count came out at 400. Besides, the inhibition is -0.4% (inactive) in assay [1], 6.9% (inactive) in assay [3], 11.4% (inactive) in assay [7] and 15.4% (inactive) in assay [8]. Moreover, in assay [2], the inhibition of aggregation is 2.5% (inactive). In addition, the nuclei count in assay [2] amounted to 100%; in assay [3], 101%. Also, the fluorescence slope in assay [4] was -0.405 (inactive). The NADPH fluorescence slope in assay [5] was -4.2e-05 (inactive). Moreover, in assay [6], the slope is 0.00633 (inactive).
As for `COc1ccccc1C(=O)NCCNC(=O)c1ccco1`, in assay [1], the cell count stood at 388. For the same compound, the inhibition in assay [1] is 6.3% (inactive); in assay [3], -78% (inactive); in assay [7], -4.73% (inactive); in assay [8], -9.5% (inactive). For the same compound, in assay [2], the inhibition of aggregation was 5.6% (inactive). In addition, the nuclei count in assay [2] was 110%; in assay [3], 113%. Further, the fluorescence slope in assay [4] was -0.412 (inactive). The NADPH fluorescence slope in assay [5] was -4.6e-05 (inactive). In assay [6], the slope is 0.00705 (inactive).
For the compound `CCOc1ccc2nc(NC(=O)CSc3nnnn3C3CCCCC3)sc2c1`, the cell count in assay [1] is 401. The inhibition in assay [1] is 1.7% (inactive); in assay [3], -74.4% (inactive); in assay [7] it was -4.95% (inactive); in assay [8], -46.7% (inactive). The inhibition of aggregation in assay [2] is -8% (inactive). For the same compound, the nuclei count in assay [2] is 108%; in assay [3], 92.8%. For the same compound, the fluorescence slope in assay [4] is -0.393 (inactive). In addition, the NADPH fluorescence slope in assay [5] was -3.7e-05 (inactive). For the same compound, the slope in assay [6] was 0.00315 (inactive).
For the compound `CCn1cc(C(=O)O)c(=O)c2cc(F)c(N3CCN(C(=O)Nc4ccccc4)CC3)cc21`, the cell count in assay [1] was determined as 676. Besides, the inhibition in assay [1] is -14% (inactive); in assay [3] it was -42.9% (inactive); in assay [7] it was 8.6% (inactive); in assay [8], 10.7% (inactive). For the same compound, the inhibition of aggregation in assay [2] was 27.3% (inactive). In addition, the nuclei count in assay [2] was 68.8%; in assay [3] it was 101%. For the same compound, the fluorescence slope in assay [4] is -0.498 (inactive). The NADPH fluorescence slope in assay [5] is -8.3e-06 (inactive). For the same compound, the slope in assay [6] was 0.00493 (inactive).
Consider `CCOc1cccc(C(=O)N(Cc2ccco2)C2CCS(=O)(=O)C2)c1` (stereo not drawn), for which the cell count in assay [1] is 609. In addition, the inhibition in assay [1] is 9.6% (inactive); in assay [3] it was -9.8% (inactive); in assay [7] it was 11.5% (inactive); in assay [8], 13.7% (inactive). Moreover, the inhibition of aggregation in assay [2] is 2.4% (inactive). The figures for the nuclei count in assay [2] and in assay [3] were 107% and 110%, respectively. For the same compound, in assay [4], the fluorescence slope was -0.342 (inactive). Besides, in assay [5], the NADPH fluorescence slope is -6.1e-05 (inactive). In addition, the slope in assay [6] is 0.00467 (inactive).
As for `c1ccc2oc(SCc3cn4ccccc4n3)nc2c1`, the cell count in assay [1] amounted to 612. The inhibition in assay [1] was 12.6% (inactive); in assay [3], -30.4% (inactive); in assay [7] it was -46.4% (inactive); in assay [8], -151% (inactive). Further, the inhibition of aggregation in assay [2] is 16.1% (inactive). Also, the nuclei count was determined as 99.8% in assay [2] and 132% in assay [3]. In addition, the fluorescence slope in assay [4] is -0.506 (inactive). For the same compound, the NADPH fluorescence slope in assay [5] is -4.1e-05 (inactive). The slope in assay [6] is 0.00508 (inactive).
`CCc1ccc(NC(=O)C2CC(=O)N(C(C)C)C2)cc1` (stereo not drawn): in assay [1], the cell count was 346. For the same compound, the inhibition in assay [1] was -6.8% (inactive); in assay [3] it was -6.6% (inactive); in assay [7], 7.09% (inactive); in assay [8] it was 0.245% (inactive). In addition, in assay [2], the inhibition of aggregation was 23.8% (inactive). The nuclei count in assay [2] worked out at 92.5%; in assay [3], 75.6%. The fluorescence slope in assay [4] was -0.62 (inactive). The NADPH fluorescence slope in assay [5] is 2.5e-05 (inactive). In addition, the slope in assay [6] is 0.00536 (inactive).
Take `Cc1cccc(NC(=O)C2CCCN(C(=O)Nc3ccccc3)C2)c1C` (stereo not drawn): the cell count in assay [1] was 599. In addition, the inhibition in assay [1] is -28.6% (inactive); in assay [3], -9.2% (inactive); in assay [7] it was 4% (inactive); in assay [8] it was -12% (inactive). Also, the inhibition of aggregation in assay [2] was -9.1% (inactive). The nuclei count in assay [2] is 87.8%; in assay [3], 85.7%. The fluorescence slope in assay [4] is -0.573 (inactive). The NADPH fluorescence slope in assay [5] was 4.6e-05 (inactive). Also, in assay [6], the slope is 0.00746 (inactive).
In the case of `CCOC(=O)CSc1nnc(-c2ccc(NS(=O)(=O)c3ccc(C)cc3)cc2)o1`, the cell count in assay [1] came out at 813. Moreover, the inhibition was -6.7% (inactive) in assay [1], -37.7% (inactive) in assay [3], 8.31% (inactive) in assay [7] and 29.4% (inactive) in assay [8]. Further, the inhibition of aggregation in assay [2] was -0.7% (inactive). Besides, the nuclei count is 98.9% in assay [2] and 108% in assay [3]. Besides, the fluorescence slope in assay [4] is -0.433 (inactive). Also, in assay [5], the NADPH fluorescence slope is -4.4e-05 (inactive). For the same compound, the slope in assay [6] was 0.00389 (inactive).
As to `CCOC(=O)C1=C(C)Nc2nnnn2C1c1ccc(OC)c(Br)c1` (stereo not drawn), the cell count in assay [1] came to 635. Also, the inhibition in assay [1] was 5.8% (inactive); in assay [3] it was 2.7% (inactive); in assay [7] it was -20% (inactive); in assay [8], -12.8% (inactive). Further, the inhibition of aggregation in assay [2] is -8.3% (inactive). The nuclei count in assay [2] came to 94.6%; in assay [3], 111%. The fluorescence slope in assay [4] is -0.574 (inactive). Further, the NADPH fluorescence slope in assay [5] was -1.5e-05 (inactive). Further, the slope in assay [6] is 0.00761 (inactive).
